From PubChem BioAssay (Tox21)
Results filed as inconclusive are left out. Active and inactive are the calls of the source. Unless noted, calls come from the whole dose curve; as a rule, active = well fitted curve in the direction sought with a large enough effect in the repeat runs; inconclusive = weak or mixed curves; inactive = no such curve, though single readings can be large; an effect the other way counts as inactive or inconclusive.

Tests used:
[1] = qHTS assay to identify small molecule antagonists of the estrogen related receptor (ERR) signaling pathway from Tox21 library - cell viability counter screen (AID 1224834); note: nearly all actives have a fitted effect of over 30% in size
Outline: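 Counter screen run in ERR cells (2,000 cells/well): cells pre-incubated 6 h, then treated with compounds for 17.5 h at 37 C. Fluorescence was read 30 min after CellTiter-Fluor addition.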

[2] = molecular target: Luciferin 4-monooxygenase (Photinus pyralis) (UniProt P08659); experiment: qHTS assay to identify small molecule inhibitors of firefly luciferase (AID 1224835); note: nearly all actives have a fitted effect of over 25% in size
Luciferin 4-monooxygenase (Photinus pyralis), sequence (P08659 whole entry, looked up): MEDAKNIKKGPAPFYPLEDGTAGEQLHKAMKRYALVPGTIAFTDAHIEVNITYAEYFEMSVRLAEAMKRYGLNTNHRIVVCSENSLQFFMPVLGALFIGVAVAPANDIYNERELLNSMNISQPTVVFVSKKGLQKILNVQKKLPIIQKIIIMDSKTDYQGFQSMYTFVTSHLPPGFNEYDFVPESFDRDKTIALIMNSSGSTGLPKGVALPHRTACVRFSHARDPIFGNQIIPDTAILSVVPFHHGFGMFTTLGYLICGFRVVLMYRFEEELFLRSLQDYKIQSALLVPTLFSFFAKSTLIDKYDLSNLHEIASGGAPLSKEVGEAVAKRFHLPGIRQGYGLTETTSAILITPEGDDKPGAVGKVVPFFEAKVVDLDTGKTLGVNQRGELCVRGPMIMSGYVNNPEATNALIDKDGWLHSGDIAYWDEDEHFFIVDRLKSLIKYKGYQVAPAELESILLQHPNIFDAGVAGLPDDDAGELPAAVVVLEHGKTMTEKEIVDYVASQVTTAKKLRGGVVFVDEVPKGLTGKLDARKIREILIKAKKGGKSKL
Outline: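 Inhibition of purified Photinus luciferase is measured by luminescence. Substrate levels (D-luciferin, ATP) sit at their KM values. Each compound is tested in a concentration series.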

[3] = qHTS assay to identify small molecule agonists of the constitutive androstane receptor (CAR) signaling pathway - cell viability counter screen (AID 1224836); note: nearly all actives have a fitted effect of over 45% in size
Outline: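 HepG2 cells stably carrying hCAR and a CYP2B6-2.2kb reporter were plated 4 h, then given compounds at 15 concentrations plus PK11195 (final 0.75 uM). After 23 h at 37 C, viability was read by CellTiter-Fluor fluorescence.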

[4] = qHTS assay to identify small molecule antagonists of the constitutive androstane receptor (CAR) signaling pathway - cell viability counter screen (AID 1224837); note: nearly all actives have a fitted effect of over 45% in size
Outline: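 CITCO at 50 nM final was added alongside compounds (15 concentrations) to double-stable hCAR/CYP2B6-2.2kb HepG2 cells. Following 23 hr at 37 C, cell viability was quantified by CellTiter-Fluor fluorescence intensity.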

[5] = molecular target: Nuclear receptor subfamily 1 group I member 3 (Homo sapiens) (UniProt Q14994); experiment: qHTS assay to identify small molecule agonists of the constitutive androstane receptor (CAR) signaling pathway (AID 1224839); note: nearly all actives have a fitted effect of over 15% in size
Nuclear receptor subfamily 1 group I member 3 (Homo sapiens), sequence (Q14994 whole entry, looked up): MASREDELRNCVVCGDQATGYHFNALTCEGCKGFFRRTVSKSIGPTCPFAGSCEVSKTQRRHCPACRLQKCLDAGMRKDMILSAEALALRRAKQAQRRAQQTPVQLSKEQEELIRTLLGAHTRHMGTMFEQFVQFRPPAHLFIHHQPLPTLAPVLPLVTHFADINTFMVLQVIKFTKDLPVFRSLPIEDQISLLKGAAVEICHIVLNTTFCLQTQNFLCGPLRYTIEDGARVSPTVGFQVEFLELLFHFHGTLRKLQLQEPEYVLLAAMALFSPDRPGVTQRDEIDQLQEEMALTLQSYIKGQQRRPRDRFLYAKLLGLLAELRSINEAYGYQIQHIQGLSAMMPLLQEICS
Outline: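 HepG2 cells stably expressing hCAR and a CYP2B6-2.2kb luciferase reporter were treated with compounds at 15 concentrations plus 0.75 uM PK11195 (final) for 24 h at 37 C; luminescence was read after ONE-Glo addition.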

[6] = qHTS assay to identify small molecule antagonists of the estrogen related receptor signaling pathway with the pleiotropic PPARgamma coactivator (PGC) from Tox21 10K library - cell viability counter screen (AID 1224840; active = well fitted cell-killing curve with a large enough effect in the repeat runs, not every such curve was filed as active; note: nearly all actives have a fitted effect of over 40% in size)
Outline: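 Readout: fluorescence intensity from CellTiter-Fluor after 30 min at 37 C/5% CO2. Preceded by 17.5 h treatment of PGC/ERR cells with DMSO-dissolved compounds, added 6 h post-seeding.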

[7] = qHTS assay to identify small molecule antagonists of the estrogen related receptor signaling pathway with the pleiotropic PPARgamma coactivator (PGC) from Tox21 10K library (AID 1224841; call rule not given here; note: actives are mostly falling curves and most rising ones were filed inactive; nearly all actives have a fitted effect of over 50% in size)
Outline: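 One-Glo luminescence, measured after half an hour at room temperature, quantified reporter output of PGC/ERR cells. These had been plated at 2,000 per well, incubated 6 h, dosed with compounds in DMSO, then kept 18 h at 37 C.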

[8] = qHTS assay to identify small molecule agonists of the estrogen related receptor signaling pathway with the pleiotropic PPARgamma coactivator (PGC) from Tox21 10K library (AID 1224842); note: nearly all actives have a fitted effect of over 15% in size
Outline: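 Luminescence from One-Glo (30 min, room temperature) measured after PGC/ERR cells had 18 h at 37 C with pinned compound (23 nL in DMSO). Cells had been seeded at 2,000 per well and pre-incubated 6 h.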

[9] = molecular target: Thyrotropin receptor (Homo sapiens) (UniProt P16473); experiment: qHTS assay to identify small molecule agonists of the thyroid stimulating hormone receptor (TSHR) signaling pathway (AID 1224843; calls by dose curve; note: nearly all actives have a fitted effect of over 45% in size)
Thyrotropin receptor (Homo sapiens), sequence (P16473 whole entry, looked up): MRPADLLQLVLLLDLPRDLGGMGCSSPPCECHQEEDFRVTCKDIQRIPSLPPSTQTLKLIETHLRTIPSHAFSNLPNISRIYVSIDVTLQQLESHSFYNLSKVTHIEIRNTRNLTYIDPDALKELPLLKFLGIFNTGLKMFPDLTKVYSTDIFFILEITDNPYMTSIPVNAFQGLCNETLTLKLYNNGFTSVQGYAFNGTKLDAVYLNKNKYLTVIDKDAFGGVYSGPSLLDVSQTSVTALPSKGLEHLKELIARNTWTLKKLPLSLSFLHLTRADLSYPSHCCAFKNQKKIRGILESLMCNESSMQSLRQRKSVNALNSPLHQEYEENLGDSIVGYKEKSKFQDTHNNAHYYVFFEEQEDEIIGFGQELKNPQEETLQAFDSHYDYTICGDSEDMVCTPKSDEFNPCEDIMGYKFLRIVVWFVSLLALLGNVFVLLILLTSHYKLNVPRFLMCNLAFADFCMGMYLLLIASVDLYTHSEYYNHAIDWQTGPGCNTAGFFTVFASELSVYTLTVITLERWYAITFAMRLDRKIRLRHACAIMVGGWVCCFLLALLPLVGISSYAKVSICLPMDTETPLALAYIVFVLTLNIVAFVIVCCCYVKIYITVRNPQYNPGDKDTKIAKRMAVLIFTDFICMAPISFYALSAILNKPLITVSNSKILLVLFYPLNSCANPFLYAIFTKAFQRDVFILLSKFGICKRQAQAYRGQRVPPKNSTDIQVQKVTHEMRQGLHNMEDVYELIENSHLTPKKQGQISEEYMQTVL
Outline: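 Agonist activity read as cAMP rise via d2/cryptate HTRF competition, 1 h room-temperature detection, in HEK293 cells expressing TSHR. Fifteen-point titrations, each run in triplicate, with a 30 min room-temperature incubation beforehand.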

[10] = qHTS assay to identify small molecule agonists of the hypoxia (HIF-1) signaling pathway - cell viability counter screen (AID 1224844; calls by dose curve; note: nearly all actives have a fitted effect of over 50% in size)
Outline: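 In this counter screen, HRE-bla ME-180 cell viability after 17 hrs of compound exposure at 37C was read by CellTiter-Glo luminescence, multiplexed with the beta-lactamase reporter measurement.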

[11] = qHTS assay to identify small molecule agonists of H2AX (AID 1224845; active = well fitted activation curve with a large enough effect in the signal ratio in the repeat runs, not every such curve was filed as active; the % refers to the signal ratio)
Outline: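 Phospho-H2AX Ser139 measured by HTRF (ex 320 nm; em 665 and 620 nm) after 24 hr antibody incubation. Compounds, 15 concentrations, 0.76% DMSO, were applied to CHO-K1 cells for 3hr at 37C before lysis.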

[12] = qHTS assay to identify small molecule agonists of the hypoxia (HIF-1) signaling pathway (AID 1224846; active = well fitted activation curve with a large enough effect in the signal ratio in the repeat runs, not every such curve was filed as active; the % refers to the signal ratio)
Outline: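 ME-180 HRE-bla reporter cells; compounds in DMSO, 17 h at 37C; read-out beta-lactamase via CCF4-AM FRET.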

[13] = qHTS assay to identify small molecule agonists of H2AX - cell viability counter screen (AID 1224847; calls by dose curve; note: top concentration of the series differs between compounds; nearly all actives have a fitted effect of over 30% in size)
Outline: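 Wild-type CHO-K1 cells (10% FBS medium) were plated overnight at 37C, exposed to compounds at 15 concentrations for 3 hr at 37C (0.76% DMSO final), and viability was read as CellTiter-Glo luminescence after 30 min at room temperature.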

[14] = qHTS assay to identify small molecule antagonists of the estrogen related receptor (ERR) signaling pathway from Tox21 library (AID 1224848); note: nearly all actives have a fitted effect of over 50% in size
Outline: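 Luciferase luminescence (ONE-Glo, 30 min room temperature) was the read-out. Cells of the NTP-supplied ERR line, 2,000 per well, were given 6 h at 37 C before compound addition in DMSO and 18 h exposure at 37 C.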

[15] = qHTS assay to identify small molecule agonists of the estrogen related receptor (ERR) signaling pathway from Tox21 library (AID 1224849; calls by dose curve; note: nearly all actives have a fitted effect of over 15% in size); settings: ERR reporter cell line, ONE-Glo luciferase, 18 h; at 92.4 µM (top of the series) unless noted
Outline: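 Luciferase activity in ERR pathway reporter cells served as the agonist readout; exposure lasted 18 h at 37 C, with ONE-Glo detection after 30 min at room temperature.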

[16] = qHTS RealTime-Glo MT Cell Viability Assay in HepG2 cells - 24 hour (AID 1224867); note: nearly all actives have a fitted effect of over 50% in size
Outline: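 Luminescence read-out: viable HepG2 cells reduce a prosubstrate to a NanoLuc substrate, giving a signal proportional to live cell number. Reads taken at 0, 8, 16, 24, 32 and 40 h of compound exposure at 37 C.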

[17] = qHTS RealTime-Glo MT Cell Viability Assay in HEK293 cells - 32 hour (AID 1224868)
Outline: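 Nonlytic real-time viability readout: viable cells convert prosubstrate to NanoLuc substrate, giving luminescence proportional to live cell number. HEK293, 600 cells/well, compound added after 5 h, continuous culture at 37 C.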

[18] = A CellTox Green Cytotoxicity Assay to monitor cytotoxicity in HEK293 cells - 0 hour (AID 1224869); note: nearly all actives have a fitted effect of over 50% in size
Outline: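 Real-time, in one plate: 600 HEK293 cells/well with dead-cell DNA dye, pinned compound after 5 h, 37 C incubation over 40 h; viable cells give no appreciable fluorescence.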

[19] = molecular target: Nuclear receptor subfamily 1 group I member 3 (Homo sapiens) (UniProt Q14994); experiment: qHTS assay to identify small molecule antagonists of the constitutive androstane receptor (CAR) signaling pathway (AID 1224838); note: nearly all actives have a fitted effect of over 40% in size
Outline: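 Inhibition of CITCO-driven (50 nM final) CYP2B6 reporter expression is measured in HepG2 cells stably carrying hCAR. Fifteen compound concentrations are applied for 24 h at 37 C, followed by luciferase luminescence.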
% is set by controls: 0 for no effect and ±100 for the full control effect.

COP(=O)(OC)OC(c1ccc(Cl)cc1)P(=O)(OC)OC (stereo unspecified)
inactive: Potency [1] | Potency [2] | Potency [3] | Potency [4] | Potency [5] | outcome [6] | Potency [7] | outcome [8] | Potency [9] | outcome [10] | outcome [11] | outcome [12] | Potency [13] | Potency [14] | activity change, positive = activation [15] 1.9% [at 42.5 µM] | outcome [16] | Potency [17] | outcome [18]

CC(=O)Nc1ccc(S(=O)(=O)Cl)cc1
inactive: Potency [1] | Potency [2] | Potency [3] | Potency [4] | outcome [19] | Potency [5] | outcome [8] | outcome [10] | outcome [11] | Potency [13] | Potency [14] | activity change, positive = activation [15] -0.863% | outcome [16] | Potency [17] | outcome [18]

COC(=O)c1ccccc1C(=O)c1ccc(OCCN2CCCCC2)cc1
inactive: Potency [1] | Potency [2] | Potency [3] | Potency [4] | Potency [5] | outcome [6] | Potency [7] | outcome [8] | Potency [9] | outcome [10] | outcome [11] | Potency [13] | Potency [14] | activity change, positive = activation [15] 1.12% [at 42.5 µM] | outcome [16] | Potency [17] | outcome [18]

CCOC(=O)[C@H](CCc1ccccc1)N[C@@H](C)C(=O)N1C(=O)N(C)C[C@H]1C(=O)O
inactive: Potency [1] | Potency [2] | Potency [3] | Potency [4] | outcome [19] | Potency [5] | Potency [9] | outcome [10] | outcome [11] | Potency [13] | outcome [16] | Potency [17] | outcome [18]

CCCCCCCC/C=C\CCCCCCCC(=O)OCCCC
inactive: viability change, negative = cytotoxic [1] -0.0583% [at 19 µM] | activity change, negative = inhibition [2] -1.11% [at 23.6 µM] | viability change, negative = cytotoxic [3] -5.62% [at 19 µM] | activity change, negative = cytotoxicity [4] 3.28% [at 19 µM] | activity, negative = inhibition [19] 20.6% [at 19 µM] | activation [5] 0.178% [at 19 µM] | viability change, negative = cytotoxic [6] -2.58% [at 19 µM] | activation [8] -2.76% [at 19 µM] | activation [9] 1.53% [at 19 µM] | activity change, negative = cytotoxicity [10] -10.5% [at 15.8 µM] | activation (H2AX phosphorylation) [11] 4.47% [at 31.6 µM] | activity change, negative = cytotoxicity [13] -0.831% [at 31.6 µM] | activity, negative = inhibition [14] 0.129% [at 19 µM] | activity change, positive = activation [15] 0.0665% [at 19 µM] | activity change, negative = cytotoxicity [16] 2.67% [at 15.8 µM] | cytotoxicity [18] -14.5% [at 15.8 µM]

On1nnc2ccccc21
inactive: Potency [1] | Potency [2] | Potency [3] | Potency [4] | Potency [5] | outcome [6] | Potency [7] | outcome [8] | Potency [9] | outcome [10] | outcome [11] | outcome [12] | Potency [13] | Potency [14] | activity change, positive = activation [15] 9.52% | outcome [16] | Potency [17] | outcome [18]

Cc1ccc(C=O)cc1C
inactive: Potency [1] | Potency [2] | Potency [3] | Potency [4] | outcome [19] | Potency [5] | outcome [6] | Potency [9] | outcome [10] | outcome [11] | outcome [12] | Potency [13] | outcome [16] | Potency [17] | outcome [18]

C=Cc1ccccn1
inactive: Potency [1] | Potency [2] | Potency [3] | Potency [4] | outcome [19] | Potency [5] | Potency [9] | outcome [10] | outcome [11] | outcome [12] | Potency [13] | outcome [16] | Potency [17] | outcome [18]
